# Key:
# [1] = molecular target: Mitogen-activated protein kinase 3 (Homo sapiens) (UniProt P27361); details: at 1 µM;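 also: values are mean percent inhibition of MAPK3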
# [2] = molecular target: SRSF protein kinase 3 (Homo sapiens) (UniProt Q9UPE1); details: at 0.1 µM
# [3] = molecular target: SRSF protein kinase 3 (Homo sapiens) (UniProt Q9UPE1); details: at 1 µM
# [4] = molecular target: Mitogen-activated protein kinase 14 (Homo sapiens) (UniProt Q16539); details: at 0.1 µM
# [5] = molecular target: Mitogen-activated protein kinase 14 (Homo sapiens) (UniProt Q16539); details: at 1 µM
# [6] = molecular target: Mitogen-activated protein kinase 11 (Homo sapiens) (UniProt Q15759); details: at 0.1 µM
# [7] = molecular target: Mitogen-activated protein kinase 11 (Homo sapiens) (UniProt Q15759); details: at 1 µM
# [8] = molecular target: T1, Mitogen-activated protein kinase 13 (Homo sapiens) (UniProt O15264); details: at 0.1 µM
# T1 sequence (whole entry): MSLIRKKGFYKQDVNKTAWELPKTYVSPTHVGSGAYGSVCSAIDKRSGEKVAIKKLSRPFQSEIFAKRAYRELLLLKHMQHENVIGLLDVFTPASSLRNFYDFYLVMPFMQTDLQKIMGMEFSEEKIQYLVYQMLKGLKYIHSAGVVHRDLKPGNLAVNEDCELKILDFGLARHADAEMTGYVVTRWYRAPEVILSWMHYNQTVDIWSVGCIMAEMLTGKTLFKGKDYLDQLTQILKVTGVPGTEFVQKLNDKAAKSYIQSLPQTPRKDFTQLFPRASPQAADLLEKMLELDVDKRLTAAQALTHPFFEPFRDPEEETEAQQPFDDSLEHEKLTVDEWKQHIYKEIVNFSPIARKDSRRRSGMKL
# [9] = molecular target: T1, Mitogen-activated protein kinase 13 (Homo sapiens); details: at 1 µM
# [10] = molecular target: T2, Mitogen-activated protein kinase 12 (Homo sapiens) (UniProt P53778); details: at 0.1 µM
# T2 sequence (whole entry): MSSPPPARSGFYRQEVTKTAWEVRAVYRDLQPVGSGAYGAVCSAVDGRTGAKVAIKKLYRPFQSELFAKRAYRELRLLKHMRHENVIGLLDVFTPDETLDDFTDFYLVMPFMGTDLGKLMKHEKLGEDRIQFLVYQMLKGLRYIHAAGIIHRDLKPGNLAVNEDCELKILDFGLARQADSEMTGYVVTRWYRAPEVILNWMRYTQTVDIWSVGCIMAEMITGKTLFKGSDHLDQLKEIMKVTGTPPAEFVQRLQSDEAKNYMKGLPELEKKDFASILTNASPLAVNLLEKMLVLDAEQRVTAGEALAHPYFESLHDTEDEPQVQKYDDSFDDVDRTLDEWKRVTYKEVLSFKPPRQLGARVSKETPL
# [11] = molecular target: T2, Mitogen-activated protein kinase 12 (Homo sapiens); details: at 1 µM
# [12] = molecular target: SRSF protein kinase 1 (Homo sapiens) (UniProt Q96SB4); details: at 0.1 µM
# [13] = molecular target: SRSF protein kinase 1 (Homo sapiens) (UniProt Q96SB4); details: at 1 µM
# [14] = molecular target: Phosphatidylinositol 4,5-bisphosphate 3-kinase catalytic subunit alpha isoform (Homo sapiens) (UniProt P42336); details: at 0.1 µM
# [15] = molecular target: Phosphatidylinositol 4,5-bisphosphate 3-kinase catalytic subunit alpha isoform (Homo sapiens) (UniProt P42336); details: at 1 µM
# [16] = molecular target: T3, Phosphatidylinositol 4,5-bisphosphate 3-kinase catalytic subunit delta isoform (Homo sapiens) (UniProt O00329); details: at 0.1 µM
# T3 sequence (whole entry): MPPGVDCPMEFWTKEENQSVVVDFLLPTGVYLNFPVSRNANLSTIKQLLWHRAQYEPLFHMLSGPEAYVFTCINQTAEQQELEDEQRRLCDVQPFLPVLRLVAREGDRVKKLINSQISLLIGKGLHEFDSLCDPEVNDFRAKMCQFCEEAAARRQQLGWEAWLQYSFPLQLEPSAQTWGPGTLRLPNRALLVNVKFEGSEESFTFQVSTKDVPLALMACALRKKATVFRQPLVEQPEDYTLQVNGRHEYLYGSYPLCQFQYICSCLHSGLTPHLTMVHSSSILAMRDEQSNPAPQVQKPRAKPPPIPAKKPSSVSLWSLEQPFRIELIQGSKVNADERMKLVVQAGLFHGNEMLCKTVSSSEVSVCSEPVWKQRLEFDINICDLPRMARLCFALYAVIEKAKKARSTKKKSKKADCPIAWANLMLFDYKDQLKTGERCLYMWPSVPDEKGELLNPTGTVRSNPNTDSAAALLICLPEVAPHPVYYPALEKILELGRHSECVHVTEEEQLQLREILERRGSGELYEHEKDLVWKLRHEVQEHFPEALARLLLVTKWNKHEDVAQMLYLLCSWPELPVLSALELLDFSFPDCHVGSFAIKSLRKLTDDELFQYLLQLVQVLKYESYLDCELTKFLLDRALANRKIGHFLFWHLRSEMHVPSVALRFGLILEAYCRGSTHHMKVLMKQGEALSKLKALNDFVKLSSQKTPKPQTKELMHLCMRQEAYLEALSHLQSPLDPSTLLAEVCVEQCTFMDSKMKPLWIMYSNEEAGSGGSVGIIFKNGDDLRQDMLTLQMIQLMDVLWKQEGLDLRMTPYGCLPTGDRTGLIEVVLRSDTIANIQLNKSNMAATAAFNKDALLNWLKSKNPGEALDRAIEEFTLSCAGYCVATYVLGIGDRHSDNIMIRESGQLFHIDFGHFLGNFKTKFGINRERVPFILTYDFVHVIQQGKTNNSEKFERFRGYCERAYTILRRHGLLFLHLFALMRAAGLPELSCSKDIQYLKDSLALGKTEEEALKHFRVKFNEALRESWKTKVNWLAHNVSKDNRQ
# [17] = molecular target: T3, Phosphatidylinositol 4,5-bisphosphate 3-kinase catalytic subunit delta isoform (Homo sapiens); details: at 1 µM
# [18] = molecular target: Phosphatidylinositol 4-kinase beta (Homo sapiens) (UniProt Q9UBF8); details: at 0.1 µM
# [19] = molecular target: Phosphatidylinositol 4-kinase beta (Homo sapiens) (UniProt Q9UBF8); details: at 1 µM
# [20] = molecular target: Sphingosine kinase 1 (Homo sapiens) (UniProt Q9NYA1); details: at 0.1 µM;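 also: mean percent inhibition of SPHK1 activity, measured within the GSK PKIS screening panel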
# Sphingosine kinase 1 (Homo sapiens), sequence (Q9NYA1 whole entry): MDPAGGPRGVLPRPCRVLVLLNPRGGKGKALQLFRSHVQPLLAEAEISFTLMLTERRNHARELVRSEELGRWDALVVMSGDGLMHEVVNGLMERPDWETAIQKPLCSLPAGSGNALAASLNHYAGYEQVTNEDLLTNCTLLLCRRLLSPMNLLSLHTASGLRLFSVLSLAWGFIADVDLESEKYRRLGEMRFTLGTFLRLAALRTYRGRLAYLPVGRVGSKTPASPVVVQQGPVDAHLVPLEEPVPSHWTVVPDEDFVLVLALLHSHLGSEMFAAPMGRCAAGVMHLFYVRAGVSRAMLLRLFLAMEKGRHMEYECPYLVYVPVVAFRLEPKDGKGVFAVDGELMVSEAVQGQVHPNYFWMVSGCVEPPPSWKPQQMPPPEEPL
# Mitogen-activated protein kinase 11 (Homo sapiens), sequence (Q15759 whole entry): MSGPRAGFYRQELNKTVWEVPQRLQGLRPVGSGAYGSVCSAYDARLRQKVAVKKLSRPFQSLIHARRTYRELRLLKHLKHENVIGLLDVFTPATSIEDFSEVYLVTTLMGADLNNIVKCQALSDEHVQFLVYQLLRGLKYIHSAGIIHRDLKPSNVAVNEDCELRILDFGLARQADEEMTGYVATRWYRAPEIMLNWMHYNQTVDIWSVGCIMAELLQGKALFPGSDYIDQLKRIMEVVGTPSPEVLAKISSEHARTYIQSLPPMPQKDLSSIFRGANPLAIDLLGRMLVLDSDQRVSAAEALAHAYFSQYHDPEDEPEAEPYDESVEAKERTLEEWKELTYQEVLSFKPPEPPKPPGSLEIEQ
# Mitogen-activated protein kinase 3 (Homo sapiens), sequence (P27361 whole entry): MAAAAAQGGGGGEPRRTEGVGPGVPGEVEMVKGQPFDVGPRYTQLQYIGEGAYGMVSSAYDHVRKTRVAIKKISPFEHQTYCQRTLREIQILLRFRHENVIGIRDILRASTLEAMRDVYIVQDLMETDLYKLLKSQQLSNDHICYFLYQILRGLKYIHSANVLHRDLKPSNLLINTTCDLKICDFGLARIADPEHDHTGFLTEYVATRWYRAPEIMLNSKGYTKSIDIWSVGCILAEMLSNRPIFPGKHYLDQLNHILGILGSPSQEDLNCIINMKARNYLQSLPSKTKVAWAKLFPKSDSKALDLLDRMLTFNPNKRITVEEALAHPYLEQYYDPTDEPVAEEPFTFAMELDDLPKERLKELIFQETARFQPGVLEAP
# Phosphatidylinositol 4,5-bisphosphate 3-kinase catalytic subunit alpha isoform (Homo sapiens), sequence (P42336 whole entry, canonical isoform): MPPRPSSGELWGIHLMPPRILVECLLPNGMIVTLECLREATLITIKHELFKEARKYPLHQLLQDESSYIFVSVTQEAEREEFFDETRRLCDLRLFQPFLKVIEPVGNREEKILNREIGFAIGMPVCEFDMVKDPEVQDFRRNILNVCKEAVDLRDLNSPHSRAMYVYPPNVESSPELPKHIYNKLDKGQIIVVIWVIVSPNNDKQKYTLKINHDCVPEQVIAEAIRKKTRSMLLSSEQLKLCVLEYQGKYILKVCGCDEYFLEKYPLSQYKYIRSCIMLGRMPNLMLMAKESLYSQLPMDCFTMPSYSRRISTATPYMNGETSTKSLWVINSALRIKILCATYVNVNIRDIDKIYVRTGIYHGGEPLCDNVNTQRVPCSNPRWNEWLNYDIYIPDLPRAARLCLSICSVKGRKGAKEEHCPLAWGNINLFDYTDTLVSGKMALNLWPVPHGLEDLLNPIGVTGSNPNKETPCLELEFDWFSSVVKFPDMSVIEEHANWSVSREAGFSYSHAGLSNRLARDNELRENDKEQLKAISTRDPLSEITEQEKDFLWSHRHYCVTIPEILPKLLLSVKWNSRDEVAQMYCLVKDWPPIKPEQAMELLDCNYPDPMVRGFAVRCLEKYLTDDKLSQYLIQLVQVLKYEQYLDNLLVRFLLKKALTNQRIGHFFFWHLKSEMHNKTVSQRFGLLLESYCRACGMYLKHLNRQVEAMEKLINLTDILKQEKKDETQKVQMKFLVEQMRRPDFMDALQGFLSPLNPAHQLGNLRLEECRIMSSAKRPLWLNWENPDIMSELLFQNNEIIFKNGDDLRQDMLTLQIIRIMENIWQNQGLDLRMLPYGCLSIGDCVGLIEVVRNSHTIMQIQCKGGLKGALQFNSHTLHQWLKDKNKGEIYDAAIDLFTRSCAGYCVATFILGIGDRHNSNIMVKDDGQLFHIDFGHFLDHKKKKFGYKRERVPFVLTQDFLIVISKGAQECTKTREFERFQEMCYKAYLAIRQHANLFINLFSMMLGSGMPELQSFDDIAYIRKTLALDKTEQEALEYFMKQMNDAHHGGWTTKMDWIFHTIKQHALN
# Mitogen-activated protein kinase 14 (Homo sapiens), sequence (Q16539 whole entry): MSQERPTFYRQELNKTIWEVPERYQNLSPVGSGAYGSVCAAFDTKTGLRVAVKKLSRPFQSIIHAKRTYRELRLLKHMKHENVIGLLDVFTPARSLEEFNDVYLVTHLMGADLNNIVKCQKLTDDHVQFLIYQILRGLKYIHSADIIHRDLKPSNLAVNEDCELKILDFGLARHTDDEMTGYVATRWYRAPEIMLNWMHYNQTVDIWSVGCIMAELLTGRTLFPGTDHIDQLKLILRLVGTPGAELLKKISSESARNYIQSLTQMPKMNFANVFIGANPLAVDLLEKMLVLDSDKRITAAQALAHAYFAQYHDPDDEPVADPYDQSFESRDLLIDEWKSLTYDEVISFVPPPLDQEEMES
# Phosphatidylinositol 4-kinase beta (Homo sapiens), sequence (Q9UBF8 2-816 limits assumed): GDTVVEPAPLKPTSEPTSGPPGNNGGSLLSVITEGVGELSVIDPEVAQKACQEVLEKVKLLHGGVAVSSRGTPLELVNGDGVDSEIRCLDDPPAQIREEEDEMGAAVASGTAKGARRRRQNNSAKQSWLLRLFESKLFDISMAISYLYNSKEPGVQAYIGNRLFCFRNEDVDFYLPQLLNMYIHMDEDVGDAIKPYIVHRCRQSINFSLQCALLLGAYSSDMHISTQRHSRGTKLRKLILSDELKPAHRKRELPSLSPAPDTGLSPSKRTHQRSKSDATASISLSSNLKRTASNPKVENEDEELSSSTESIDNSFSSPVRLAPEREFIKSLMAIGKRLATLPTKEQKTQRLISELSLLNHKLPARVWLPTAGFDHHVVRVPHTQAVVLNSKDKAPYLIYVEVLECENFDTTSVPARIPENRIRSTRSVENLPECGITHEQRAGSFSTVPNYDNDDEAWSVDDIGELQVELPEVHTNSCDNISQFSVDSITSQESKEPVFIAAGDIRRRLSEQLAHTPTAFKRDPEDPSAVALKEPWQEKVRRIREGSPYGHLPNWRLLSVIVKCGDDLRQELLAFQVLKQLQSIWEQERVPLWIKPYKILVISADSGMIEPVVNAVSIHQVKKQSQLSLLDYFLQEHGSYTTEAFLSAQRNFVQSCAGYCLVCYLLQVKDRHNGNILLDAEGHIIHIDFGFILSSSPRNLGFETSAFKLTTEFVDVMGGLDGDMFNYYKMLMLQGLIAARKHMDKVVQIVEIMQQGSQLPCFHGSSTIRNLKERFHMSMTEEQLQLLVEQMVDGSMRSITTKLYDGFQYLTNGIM
# SRSF protein kinase 1 (Homo sapiens), sequence (Q96SB4 whole entry, canonical isoform): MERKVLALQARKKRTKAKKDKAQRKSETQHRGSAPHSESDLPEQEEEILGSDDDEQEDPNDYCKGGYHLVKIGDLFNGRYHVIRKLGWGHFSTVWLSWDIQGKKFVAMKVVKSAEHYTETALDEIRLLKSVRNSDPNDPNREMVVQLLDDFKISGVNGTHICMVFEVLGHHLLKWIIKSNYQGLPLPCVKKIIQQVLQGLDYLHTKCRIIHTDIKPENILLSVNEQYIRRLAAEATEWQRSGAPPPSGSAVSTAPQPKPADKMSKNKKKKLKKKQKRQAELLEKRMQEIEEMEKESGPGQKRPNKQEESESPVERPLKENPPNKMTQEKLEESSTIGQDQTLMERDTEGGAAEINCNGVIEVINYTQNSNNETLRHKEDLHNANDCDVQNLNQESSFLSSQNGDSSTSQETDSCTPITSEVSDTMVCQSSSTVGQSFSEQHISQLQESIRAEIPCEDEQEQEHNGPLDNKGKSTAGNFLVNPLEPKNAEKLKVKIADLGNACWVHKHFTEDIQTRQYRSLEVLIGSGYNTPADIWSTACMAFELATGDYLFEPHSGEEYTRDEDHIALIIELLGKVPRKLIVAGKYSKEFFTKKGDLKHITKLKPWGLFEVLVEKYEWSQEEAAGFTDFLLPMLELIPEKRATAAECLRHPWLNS
# SRSF protein kinase 3 (Homo sapiens), sequence (Q9UPE1 whole entry): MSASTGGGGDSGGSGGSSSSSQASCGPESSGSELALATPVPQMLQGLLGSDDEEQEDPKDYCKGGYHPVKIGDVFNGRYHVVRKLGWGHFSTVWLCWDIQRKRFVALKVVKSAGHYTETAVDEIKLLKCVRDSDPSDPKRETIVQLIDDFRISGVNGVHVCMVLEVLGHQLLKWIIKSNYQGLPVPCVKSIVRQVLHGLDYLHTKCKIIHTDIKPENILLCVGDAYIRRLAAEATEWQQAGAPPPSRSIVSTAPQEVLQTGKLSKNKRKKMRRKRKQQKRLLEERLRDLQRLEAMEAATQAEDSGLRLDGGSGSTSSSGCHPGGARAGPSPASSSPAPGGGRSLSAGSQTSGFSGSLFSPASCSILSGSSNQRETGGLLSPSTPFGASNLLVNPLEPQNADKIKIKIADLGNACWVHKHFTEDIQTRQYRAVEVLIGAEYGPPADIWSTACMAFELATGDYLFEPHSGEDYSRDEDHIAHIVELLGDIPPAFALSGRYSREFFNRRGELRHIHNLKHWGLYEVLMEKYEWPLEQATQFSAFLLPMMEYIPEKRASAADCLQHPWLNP
SMILES,inhibition [1],inhibition [2],inhibition [3],inhibition [4],inhibition [5],inhibition [6],inhibition [7],inhibition [8],inhibition [9],inhibition [10],inhibition [11],inhibition [12],inhibition [13],inhibition [14],inhibition [15],inhibition [16],inhibition [17],inhibition [18],inhibition [19],inhibition [20]
NC(=O)c1cccc(Nc2nccc(Nc3cccc4[nH]ncc34)n2)c1,1.82%,0.19%,3.95%,4.23%,2.87%,-1.99%,3.32%,-0.37%,1.26%,-1.53%,1.3%,1.99%,2.55%,-1.08%,6.41%,1.39%,10.7%,4.75%,10.2%,-1.36%
COc1cc2ncn(-c3cc(O[C@@H](C)c4ccccc4Cl)c(C(N)=O)s3)c2cc1OC,3.07%,-3.53%,-0.07%,6.72%,7.39%,3.1%,2.35%,4.76%,3.82%,3.18%,3.72%,-2.61%,-2.08%,4.55%,11.5%,2.44%,10.6%,3.29%,-6.07%,1.31%
Nc1ncnc2occ(-c3ccc(NC(=O)Nc4cc(C(F)(F)F)cc(C(F)(F)F)c4)cc3)c12,2.23%,1.52%,-0.42%,2.48%,11%,0.21%,8.68%,-0.42%,14.5%,-0.95%,10.2%,-0.82%,0.68%,0.61%,2.7%,2.62%,3.45%,1.16%,2.78%,0.12%
O=C1NC(=O)C(c2ccccc2Cl)=C1Nc1cccc(O)c1,1.29%,1.93%,4.52%,2.48%,4.36%,2.37%,0.91%,1.98%,4.14%,5.33%,0.99%,-0.74%,1.37%,1.03%,1.86%,2.66%,3.71%,1.19%,-2.78%,-1.24%
COc1cc2ncn(-c3cc(OCc4ccccc4C(F)(F)F)c(C(N)=O)s3)c2cc1OC,3.77%,-2.16%,5.51%,9.41%,9.56%,3.98%,7.82%,5.41%,5.14%,4.2%,6.13%,-1.32%,0.47%,4.61%,18.7%,2.08%,15.9%,-3.15%,1.79%,1.28%
CCn1c(-c2nonc2N)nc2ccncc21,1.29%,-2.05%,-2.78%,2.59%,3.78%,2.84%,2.34%,0.59%,0.17%,2.32%,1.43%,-3.78%,-6.35%,0.03%,1.86%,2.2%,2.13%,4.46%,-4.32%,-1.27%
CCn1c(-c2nonc2N)nc2cnc(Oc3cccc(NC(=O)c4ccc(OCCN5CCOCC5)cc4)c3)cc21,-0.18%,-2.67%,-1.29%,2.01%,5.87%,0.84%,1.06%,-1.34%,4.61%,8.56%,3.67%,-1.96%,-3.13%,2.83%,3.79%,1.26%,3.06%,-7.57%,-2.56%,3.68%

# Source: ChEMBL document CHEMBL1961873, “Compounds: GSK PKIS; Assays: Nanosyn kinase panel” (2012)
